According to PubChem BioAssay (NCI):
About 83,000 compounds went through this panel and 20% of them were active in at least one assay; those are over-represented in the sample as a whole.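 In brief: 96-well plates, 48 h treatment, single concentration, percent growth endpoint.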 Activity calls are given as the source filed them.

Each compound was assayed on HCT-116 colon (assay: NCI-60 one-dose screen, 48 h (100 = growth as untreated, 0 = no growth, -100 = all killed)). Details: 10 µM unless noted.
Method: Growth inhibition of the HCT-116 human tumor cell line is measured as a screen for anti-cancer activity. Cells are grown in 96 well plates and exposed to the test compound for 48 hours. Compounds are tested at a single concentration, which is 10^-5 M for most compounds. The reported endpoint is percent growth (GI% or GIPRCNT), where numbers from 0 - 100% represent growth inhibition, and numbers from -100% - 0 represent cell death. For example, a value of 40 represents 60% growth inhibition. A value of 0 means no net growth occurred over the course of the experiment. A value of -40 indicates 40% of cells at the beginning of the experiment died by the end of the experiment. A value of -100 means all cells are dead at the end of the experiment.
NCI-60 Human Tumor Cell Lines Screen was performed using the standard one-dose NCI protocol, which is described in more detail at https://dtp.cancer.gov/discovery_development/nci-60/default.htm.
Compounds with GIPRCNT values below 10 were considered active. Activity score was based on GIPRCNT using the following formula: […]
Score is 0 for GIPRCNT values of 100 or above, 50 for GIPRCNT values of 0, and 100 for GIPRCNT values of -100.

Q: For `COc1cc(/C=C/c2cc(/C=C/c3ccc(O)c(OC)c3)n(C(=O)Nc3ccc(F)cc3)n2)ccc1O`, which growth is on record?
A: 4.95% (active)

Q: For `COc1cc(-c2nc(SCCC(C)C)nc(N3CCOCC3)c2C#N)cc(OC)c1OC`, which growth is on record?
A: 5.13% (active)

Q: `O=C1CCC(C(=O)NN(c2ccccc2)c2ccccc2)N1` (stereo not given) was tested. Which growth did it give?
A: 15.5% (inactive)

Q: For `COc1ccc(OC)c(-c2cn3nc(-c4c[nH]c5ccc(Br)cc45)sc3n2)c1`, which growth is on record?
A: 13.2% (inactive)

Q: Which growth does the source give for `CCCCNC1=C(OCC)C(=O)c2ccccc2C1=O` here?
A: 80.3% (inactive)

Q: For `Cn1cc(-c2nonc2-c2c[nH]c3ccc(F)cc23)c2cc(Br)ccc21`, which growth is on record?
A: 35.1% (inactive)

Q: For `CCN(CC)CCNC(=O)c1ccc(-c2nc3ccc4[nH]ncc4c3c3c2CCCC3)cc1`, which growth is on record?
A: 24.1% (inactive)

Q: How did the growth turn out when `O=C1c2cccnc2C(=O)c2c1c(C(=O)OCCCN1CCCCC1)c1ccccn21` was run?
A: -20.3% (active)

Q: For `COc1cc(/C=N/Nc2ccccc2F)cc(OC)c1OC`, which growth is on record?
A: 84.5% (inactive)

Q: With `COc1ccc(/C=C/C(=O)c2ccc(NC(=O)CSc3nnc(-c4cc(-c5ccccc5)nc5ccccc45)n3-c3ccccc3)cc2)cc1` as the compound, how does the growth read?
A: 98.7% (inactive)

Q: How did the growth turn out when `COCCCOc1cc(C[C@@H](C[C@H](N)[C@@H](O)C[C@H](C(=O)NCC(C)(C)C(N)=O)C(C)C)C(C)C)ccc1OC` was run?
A: 101% (inactive)

Q: Which growth does the source give for `N=c1sc(Cc2cc(Cl)ccc2Cl)cn1CC(=O)c1ccccc1` here?
A: 26.1% (inactive)

Q: Which growth does the source give for `CCOc1ccc(/C=N\N=C\c2ccc(OCC)cc2)cc1` here?
A: 45.5% (inactive)

Q: `CC[C@]12C=CCN3CC[C@@]4(c5ccc(OC)cc5N(C)[C@H]4[C@@](O)(C(=O)OC)[C@@H]1OC(=O)CCCN1CCOCC1)[C@@H]32` was tested. Which growth did it give?
A: 101% (inactive)

Q: Which growth does the source give for `CCN1C(=O)N(CC)C2C1NN=c1s/c(=C\c3cc4ccccc4[nH]3)c(=O)n12` (stereo not given) here?
A: 9.85% (active)

Q: For `COc1ccc(C2=Nc3c(N)ncnc3NC(c3cccc(Nc4ccnc5cc(C(F)(F)F)ccc45)c3)C2)cc1` (stereo not given), which growth is on record?
A: 40% (inactive)

Q: Which growth does the source give for `CCCCCCCC/C=C\CCCCCCCCOc1ccccc1CC(=O)NCC[N+]1(C)CCCCC1` here?
A: 48.2% (inactive)

Q: `C/C(C=O)=C\c1ccc2c(c1)OCO2` was tested. Which growth did it give?
A: 108% (inactive)

Q: For `COc1ccc2c(c1)c(-c1cc(-c3cn(C)c4ccc(OC)cc34)on1)cn2C`, which growth is on record?
A: 89.1% (inactive)

Q: With `CCN1C(=O)N(CC)C2C1NN=C1SCC(=O)N12` (stereo not given) as the compound, how does the growth read?
A: 9.44% (active)

Q: For `Cc1cc2nc3c4ccccc4n(CCN(C)C)c3nc2cc1C`, which growth is on record?
A: 7.19% (active)

Q: `CN1CCN(Cc2ccc(NC(=O)c3cncc(C#Cc4cncc5[nH]ncc45)c3)cc2C(F)(F)F)CC1` was tested. Which growth did it give?
A: 1.91% (active)

Q: `CCCNc1nc2ccccc2c2c(=O)c3cccc(Cl)c3sc12` was tested. Which growth did it give?
A: 72.4% (inactive)

Q: For `Cc1nn(-c2ccccc2)c(/N=C/N(C)C)c1/C=C/C(=O)c1ccc(Cl)cc1`, which growth is on record?
A: 74.7% (inactive)

Q: How did the growth turn out when `O=C(CSc1nc2ccc([N+](=O)[O-])cc2[nH]1)Nc1cccc([N+](=O)[O-])c1` was run?
A: 33.6% (inactive)

Q: For `C=C1C(=O)O[C@H]2[C@H]1CC/C(CNC(=O)c1cc3ccccc3[nH]1)=C\CC[C@@]1(C)O[C@@H]21`, which growth is on record?
A: -84% (active)

Q: Which growth does the source give for `COc1cc2oc(-c3cccc(NC(=O)c4ccc5c(c4)OCO5)c3)cc(=O)c2c(OC)c1OC` here?
A: 35.5% (inactive)

Q: Which growth does the source give for `CN(CCC#N)c1ccc(/C=C2\NC(=O)NC2=O)cc1` here?
A: 91.2% (inactive)

Q: How did the growth turn out when `O=C(CCCCNC(=O)c1cc(=O)c(O)co1)Nc1ccccc1` was run?
A: 30% (inactive)

Q: How did the growth turn out when `CC/C=C\C/C=C/C=C1/C(=O)C=C[C@@H]1C/C=C\CCCC(=O)OC` was run?
A: -76.1% (active)

Q: With `O=C(O)CCCn1c(SCc2c(Cl)cccc2Cl)nc2ccsc2c1=O` as the compound, how does the growth read?
A: 18.8% (inactive)

Q: Which growth does the source give for `C#CCn1cnc2c(Nc3cccc(NC(=O)CCl)c3)ncnc21` here?
A: 12.9% (inactive)

Q: Which growth does the source give for `C[C@@H](CO)[C@@H]1CC[C@]2(C(=O)N3CCN(C)CC3)CC[C@]3(C)[C@H](CC[C@@H]4[C@@]5(C)CC[C@H](O)C(C)(C)[C@@H]5CC[C@]43C)[C@@H]12` here?
A: 16.7% (inactive)

Q: `Cc1cc(N2CCCCC2)nc(N2CCN(CC(=O)Nc3ccc4c(ccn4Cc4ccccc4)c3)CC2)n1` was tested. Which growth did it give?
A: 43.6% (inactive)

Q: Which growth does the source give for `CC1(C)C2CC=C(/C=N/NC(=O)C3CCC(=O)N3)C1C2` (stereo not given) here?
A: 108% (inactive)

Q: `N=C(N)SCc1cccc2c(CSC(=N)N)cccc12` was tested. Which growth did it give?
A: 101% (inactive)

Q: With `CN1CCN(Cc2ccc(NC(=O)c3cncc(C#Cc4cnn5ccccc45)c3)cc2C(F)(F)F)CC1` as the compound, how does the growth read?
A: 4.92% (active)

Q: Which growth does the source give for `Cn1cc(C(=O)c2nc(-c3c[nH]c4ccc(Br)cc34)no2)c2cc(Br)ccc21` here?
A: 63.5% (inactive)

Q: With `CCN(CC)CCCNCc1cc(-c2ccccc2)nc2cc(Cl)ccc12` as the compound, how does the growth read?
A: -16.5% (active)

Q: How did the growth turn out when `O=c1[nH]cnc2c1C(c1ccc(Br)cc1)c1sc3c(F)cccc3c1O2` (stereo not given) was run?
A: 98.9% (inactive)
